ClpP mod: qHTS Assay for Activators of ClpP; ATP-dependent Clp protease proteolytic subunit (Bacillus subtilis (strain 168)), P80244; purified B. subtilis ClpP, FRET peptide cleavage, 20 min; Potency, µM (doses to about 57.5 µM), for inactives: top-dose activity change, negative = active; 340,000 compounds, 1.9% hits; AID 651965, 2013; active = well fitted falling curve with a large enough effect; inconclusive = small, poorly fitted or top-dose-only effect; inactive = no such curve, though single readings can be large or run the other way; note: the source files actives as falling curves though it sought activators and does not explain the sign; nearly all actives have a fitted effect of over 65% in size
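Buffer: 100 mM Tris/HCl pH8, 100 mM KCl, 0.05% low protease BSA, 2.5% glycerol, 0.01% Tween-20. ClpP 10 microg/mL final; 20 min RT; delta FRET normalized to ADEP and DMSO controls.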
DT40 TDP1 no CPT: qHTS for Inhibitors of human tyrosyl-DNA phosphodiesterase 1 (TDP1): qHTS in cells in absence of CPT; DT40 Tdp1-/- hTDP1 cells, no CPT, ATP luminescence, 48 h; Potency, µM (titrated, usually from 46.2 µM), for inactives: at the top dose activity change, negative = growth inhibition, actives largely listed as inhibitors; 420,000 compounds, 15% hits; note: % is set by controls: 0 for no effect and ±100 for the full control effect; nearly all actives have a fitted effect of over 55% in size
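Chicken DT40 Tdp1-/- cells complemented with human TDP1, screened without camptothecin (DMSO vehicle only), 400 cells/well. Compounds pin-transferred, cells incubated at 37 °C for at least 48 hr. Growth read as ATP-dependent luminescence (CellTiter-Glo, 30 min at RT).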
TDP1 cell CPT: DT40-hTDP1 cell growth loss with CPT | Potency, µM (series often up to 46.2 µM), without a hit: top-dose activity change, negative = growth inhibition, actives largely listed as inhibitors | 420,000 compounds, 12% hits | chicken DT40 Tdp1-/-;hTDP1 cells + 20 nM CPT, ATP luminescence, 48 h; note: % is set by controls: 0 for no effect and ±100 for the full control effect; nearly all actives have a fitted effect of over 55% in size
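Chicken DT40 Tdp1-/- cells complemented with human TDP1, 400 cells/well, exposed to compounds plus 20 nM camptothecin for at least 48 h at 37 C; viability read as ATP content by CellTiter-Glo luminescence.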
TDP1 inh: inhibitors of human tyrosyl-DNA phosphodiesterase TDP1; Potency, µM (titrated, usually from 130 µM), for inactives: at the highest dose activity change, negative = inhibition, actives largely listed as inhibitors; Q9NUW8; 350,000 compounds, 0.28% hits; recombinant TDP1, AlphaScreen DNA substrate cleavage; note: % is set by controls: 0 for no effect and ±100 for the full control effect; nearly all actives have a fitted effect of over 40% in size
Target sequence (Q9NUW8 whole entry, looked up): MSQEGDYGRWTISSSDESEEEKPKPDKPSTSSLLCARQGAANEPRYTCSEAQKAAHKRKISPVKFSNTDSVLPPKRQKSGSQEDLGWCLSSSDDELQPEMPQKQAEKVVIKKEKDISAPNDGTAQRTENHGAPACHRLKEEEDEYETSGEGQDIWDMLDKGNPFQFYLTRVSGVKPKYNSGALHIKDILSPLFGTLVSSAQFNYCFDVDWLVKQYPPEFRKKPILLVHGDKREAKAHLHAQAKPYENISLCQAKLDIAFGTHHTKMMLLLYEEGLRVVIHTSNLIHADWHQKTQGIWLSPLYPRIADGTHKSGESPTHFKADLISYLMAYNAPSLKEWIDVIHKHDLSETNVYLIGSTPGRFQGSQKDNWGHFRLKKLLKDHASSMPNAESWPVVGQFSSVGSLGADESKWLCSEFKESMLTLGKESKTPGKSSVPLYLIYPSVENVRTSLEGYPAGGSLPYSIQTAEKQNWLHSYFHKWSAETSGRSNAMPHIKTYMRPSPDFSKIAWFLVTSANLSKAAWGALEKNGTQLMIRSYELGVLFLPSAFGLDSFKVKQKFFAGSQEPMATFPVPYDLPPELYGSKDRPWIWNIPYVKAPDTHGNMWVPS
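AlphaScreen read-out: signal falls as enzyme removes the 3' tyrosine-FITC from a 5'-biotinylated DNA oligo (15 nM, 5 min, RT). Enzyme was E. coli-made recombinant Tdp1 at 1 nM, exposed to compound for 15 min beforehand; beads 10 ug/ml, 10 min.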
The depositor's hits bear a star; ? = inconclusive; nt = not tested or not shown; [ ] = another dose, or the depositor's remark. Most compounds without a hit are left out; they make up all but 17% or so of the library. Unless noted, calls come from the whole dose curve; as a rule, active = well fitted curve in the direction sought with a large enough effect; inconclusive = small, poorly fitted or top-dose-only effect, or another doubt; inactive = no such curve, though single readings can be large; an effect the other way counts as inactive or inconclusive. Potency is the fitted concentration of half-maximal effect.

SMILES	ClpP mod	DT40 TDP1 no CPT	TDP1 cell CPT	TDP1 inh
Cc1nn(-c2ccc(Cl)cc2)c2[nH]c(=O)c(CNCc3ccc4c(c3)OCO4)cc12	-10%	18µM*	18µM*	3%
CN(C)S(=O)(=O)c1ccc(C(=O)NCCC(=O)N2CCCC2)cc1	?	-2%	4%	nt
COC(=O)c1ccc(C2Nc3ccc(/C(C)=N/NC(=O)C(OC)c4ccccc4)cc3C3C=CCC32)cc1 (stereo not given)	-5%	15µM*	13µM*	0%
CC(C)CN1C(=O)NC2(CCCc3ccccc32)C1=O (stereo not given)	-1%	17%	-1%	1%
CN(c1cccc(NC(=O)COc2ccc(Cl)cc2Cl)c1)S(C)(=O)=O	1%	?	21µM*	-5%[56.1 µM]
CC(=O)C(Cc1ccccc1)NC(=O)CN(C)Cc1ccccc1Cl (stereo not given)	nt	?	-17%	14%
C/C(=N/N1CCN(Cc2cccc3ccccc23)CC1)c1ccco1	nt	?	4%	9%
CN(C)c1ccc2c(c1)Sc1cc(N(C)C)ccc1N2C(=O)c1ccccc1	nt	21µM*	?	8%
C=CC[C@H](CC(=O)N(CCO)Cc1ccccc1)C(=O)N[C@H](COC(=O)[C@@H](CC=C)Cc1ccc(F)cc1)Cc1ccccc1	2%	21µM*	21µM*	-2%
CN(C)S(=O)(=O)N1CCC(Oc2cccc(C(=O)NCCC3=CCCCC3)c2)CC1	25µM*	?	16µM*	1%
CC(C)c1nc(SCc2c(F)cccc2Cl)c2c(=O)n(C)c(=O)n(C)c2n1	-3%	?	?	-1%
CCOc1ccc(N(C)C(=O)CS(=O)(=O)c2cccc3nsnc23)cc1	0%	?	11%	5%
COc1cccc(Cn2c(NCc3ccco3)nc3c2c(=O)n(C)c(=O)n3C)c1	0%	1.5µM*	1.8µM*	8%
COc1cccc(C(=O)c2cn(CC(=O)Nc3cccc(Cl)c3C)c3nc(C)ccc3c2=O)c1	0%	-18%	4%	8%
Cc1cc(C)c2cc(CN(Cc3cccnc3)C(=O)c3ccc(F)cc3)c(Cl)nc2c1	?	15µM*	18µM*	6%
CN(C(=O)c1cccc(NC(=O)Cc2ccc([N+](=O)[O-])cc2)c1)C1CCCCC1	-1%	15µM*	21µM*	5%
CCn1c2ccccc2c2nn(C)c(=N)nc21	1%	18µM*	15µM*	1%
O=C(Cn1cnc2ccccc2c1=O)c1ccc(Cl)cc1	1%	-16%	-8%	-4%
CCCCCn1c(=O)[nH]c2cc(C(=O)NCc3ccc4c(c3)OCO4)ccc2c1=O	14%	-16%	-9%	5%
COc1cc(NC(=O)C2CC(c3cccc(OC)c3OC)=NO2)cc(OC)c1OC (stereo not given)	1%	16µM*	14µM*	3%
COc1ccc(CCNC(=S)Nc2ccccc2)cc1	0%	?	?	7%
Nc1ncc(-c2ccc(F)cc2)nc1N1CCN(CCO)CC1	5%	-28%	-14%	nt
CN(Cc1nc(Cc2ccccc2F)no1)CC1(N2CCOCC2)CCCCC1	nt	?	-4%	nt
Cc1nc(N2CCN(C(=O)c3ccc(Cl)cc3)CC2)c(C#N)c2c1COC(C)(C)C2	?	?	29µM*	3%
CCN(c1ccccc1)S(=O)(=O)c1ccc(NCC2COc3ccccc3O2)nc1 (stereo not given)	-11%	?	26µM*	-11%
SMILES	ClpP mod	DT40 TDP1 no CPT	TDP1 cell CPT	TDP1 inh
C/C(=N\NC(=O)c1cccc(N/N=C(\C)c2ccccc2)c1)c1ccccc1	0%	?	-1%	-2%
COc1ccccc1C(CC(=O)c1ccccc1)C(=O)c1ccccc1 (stereo not given)	-2%	?	?	nt
O=C(Nc1ccc(Cl)cc1)c1cc2c(-c3ccccc3)nn(-c3ccccc3)c2s1	?	nt	nt	0%
CCOc1ccc(C(=O)c2cn(Cc3cccc(OC)c3)c3cc4c(cc3c2=O)OCO4)cc1	-2%	?	?	8%
O=C(CN1C(=O)NC2(CCOc3ccccc32)C1=O)c1ccc(Br)cc1 (stereo not given)	-1%	-18%	-14%	6%
C[C@@H](/C=C\c1cccc(Oc2ccc(F)cc2)c1)N(O)C(N)=O	nt	?	?	-13%
COc1ccc(C2C(C(=O)Nc3ccccc3)=C(C)Nc3c(C(=O)Nc4ccccc4)cnn32)cc1 (stereo not given)	?	?	?	2%
Cc1nn(C)cc1CN(C)C(=O)CCc1nnc(CCC2CCCCC2)o1	-1%	-18%	-9%	4%
COc1ccc(C(NC(C)=O)c2cc(Cl)c3cccnc3c2O)cc1OC (stereo not given)	2%	4.6µM*	7.3µM*	-5%
CC1CCN(CC(=O)Nc2ccccc2C(=O)c2ccccc2)CC1	nt	15µM*	21µM*	0%
COc1ccccc1/C=N/n1c(N)c(C(=O)NC2CCCCC2)c2nc3ccccc3nc21	44%	?	?	4%
CCOC(=O)N1CCC(NC(=O)c2cc(C(=O)NCc3ccc(F)cc3)ccc2CO)CC1	-1%	12µM*	?	0%
O=C(Nc1cccc(Cl)c1)c1csc([C@@H]2C[C@H](O)[C@@H](CO)O2)n1	0%	-11%	-21%	nt
CC1=C(C(=O)Nc2cc(Cl)ccc2C)C2(CCCCC2)OC1=O	2%	?	?	6%
O=C(c1ccc(Cl)c(S(=O)(=O)N2CCOCC2)c1)N1CCN(c2ccccc2)CC1	-3%	?	?	5%
Cc1cccc(C(=O)Nc2ccc(C(=O)c3ccncc3)cc2)c1	-1%	15µM*	?	nt
COc1ccc(CN2CCC2(C)C(=O)Nc2ccc(OC)c(OC)c2)cc1 (stereo not given)	-2%	?	?	nt
Cc1ccccc1-c1nc2c3ccccc3nc(=S)n2[nH]1	-1%	3.3µM*	4.1µM*	nt
CCOC(=O)[C@@H]1[C@H]2COc3ccc(Br)cc3[C@@H]2N2C(=O)N(c3ccc(C(F)(F)F)cc3)C(=O)[C@]12C	0%	16µM*	?	nt
CCOCCn1c(N2CCCC2)nc2c1c(=O)[nH]c(=O)n2C	-3%	4%	-3%	nt
CC(C)OC(=O)c1ccc(NCc2cc(O)ccc2O)cc1	-20%	2.3µM*	1.2µM*	nt
CCN1CCN(C(c2ccccc2)c2c(O)cc(C)n(CCOC)c2=O)CC1 (stereo not given)	2%	-9%	-12%	5%
COc1ccc(OC)c(-n2c(N)c(C(=O)NCC3CCCO3)c3nc4ccccc4nc32)c1 (stereo not given)	18µM*	?	?	0%
O=C(Nc1ccc2nc3n(c(=O)c2c1)CCCC3)c1cccc(F)c1	-3%	-21%	-30%	nt
O=C(Nc1ccc(NC(=S)NC(=O)c2cccs2)cc1)c1ccccc1	0%	-19%	-19%	1%
